Among the data in PubChem BioAssay (NCI) are growth inhibition values, retold here.

SMILES strings stand for the structures. About 79,000 compounds went through this panel and 15% of them were active in at least one assay; those are over-represented in the sample as a whole. Calls of active or inactive are those of the source. No stated cut-off is given here; in the data, active means growth inhibition above about 70%; inactive means the rest.

This experiment is described as follows: NCI Yeast Anticancer Drug Screen. Data for the rad50 strain (AID 155).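 Further: 0% = growth of vehicle-only cultures of the same strain.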 The settings on record: S. cerevisiae rad50 strain growth inhibition; at 50.0 µM (retest, dose inferred, filed as 5.0); hits give high values. The procedure, abridged: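 Compounds were tested on a yeast strain with an engineered DNA damage repair alteration; the reported value is growth inhibition normalised to vehicle treatment.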
With `Cc1cccc(NC(=O)CCc2ccc(Cl)cc2)n1`, the growth inhibition was 1% (inactive).
The figure for `O=C(NNc1nc(-c2ccccc2)cs1)C(F)(F)F` is 97% (active); for `COc1ccc(C(=O)C(c2ccc(OC)cc2)C2(O)C(=O)Nc3c(Cl)cc(Cl)cc32)cc1` (centres undefined) it is 37% (inactive); for `CC(=O)NNc1nc(C)c(C(=O)NNC(=O)C(=O)Nc2ccc(Cl)c([N+](=O)[O-])c2)s1` it is 34% (inactive).
The figure for `COc1ccc(Cc2cncc3c(O)c(OC)ccc23)cc1O` is 44% (inactive).
For `Nc1ccccc1N=Nc1c(S(=O)(=O)O)cc2cc(S(=O)(=O)O)cc(O)c2c1O`, the growth inhibition was 23% (inactive).
The figure for `CCN(CC)c1c(C(=O)/C=C/c2ccc(OC)cc2)c(-c2ccccc2)nn(C)c1=O` is 17% (inactive).
Take `O=C(O)/C=C/c1ccc(Cl)c(Cl)c1`: the growth inhibition was 83% (active).
The figure for `CCC12C=CCN3CC[C@@]4(c5cc([C@@]6(C(=O)OC)C[C@@H]7CN(CCc8c6[nH]c6ccccc86)C[C@](O)(CC)C7)c(OC)cc5N(C)[C@H]4[C@@](O)(C(=O)OC)[C@@H]1OC(=O)CCCCCCCCCCCN1C(=O)C=CC1=O)[C@H]32` (some centres undefined) is 98% (active); for `Cc1cc(C)c(Cc2cc(C(C)(C)C)cc(C)c2O)cc1Cc1cc(C(C)(C)C)cc(C)c1O` it is 10% (inactive).
The figure for `COC(=O)C(=O)/C=C(/O)c1ccc(OC)cc1` is -1% (inactive); for `Oc1ccc2c(c1)OCC1c3ccccc3OC21` (centres undefined) it is 71% (active); for `Cc1cc(N2C(=O)CCSC2=S)c([N+](=O)[O-])cc1C` it is 99% (active).
Then `CCCCCCC(C)S(=O)(=O)c1ccc(C)cc1` (centres undefined), with 63% (inactive); and `S=c1sc2c(s1)SCCOCCOCCOCCS2`, with 3% (inactive).
Regarding `N#Cc1cn(-c2c3ccccc3nc3ccccc23)c(=O)[nH]c1=O`, the growth inhibition is 67% (inactive).
On to `O=C1C=C(c2ccccc2)O/C1=C\C(=O)c1ccc(Cl)cc1`, for which the growth inhibition was 48% (inactive).
Then `O=c1[nH]c2cc(Cl)ccc2nc1/C=C(\O)c1ccc(N2CCN(c3ccc(/C(O)=C/c4nc5ccc(Cl)cc5[nH]c4=O)cc3)CC2)cc1`, with 12% (inactive).
Then `O=C1Oc2ccccc2C(=O)/C1=C/N1C(=O)/C(=C/c2ccccc2)NC1=S`, with 31% (inactive); and `CN(C)/C=C(\C(=O)c1ccccc1)n1nc(-c2ccccc2)cc1-c1ccccc1`, with 45% (inactive); and `O=C1C(=O)c2ccccc2C(O)=C1Sc1ccccc1`, with 92% (active).
`O=C(c1c(F)c(F)c(F)c(F)c1F)n1c(=S)n(C(=O)c2c(F)c(F)c(F)c(F)c2F)c2ccccc21`: the growth inhibition was 96% (active).
For `CCCCNCCC1(c2ccccc2)C(=O)Oc2ccccc21` (centres undefined), the growth inhibition is 14% (inactive).
The figure for `COc1cc(/C=C/c2cc[n+](C)cc2)ccc1O` is -14% (inactive).
The figure for `c1ccc(-c2ccc(-c3ccc(C4=NCCN4)cc3)o2)cc1` is 91% (active); for `CCCCCCCCCCCCCCNC(=O)C[N+](C)(C)Cc1ccccc1` it is 99% (active); for `NC(CSSCC(N)C(=O)Nc1ccc2ccccc2c1)C(=O)Nc1ccc2ccccc2c1` (centres undefined) it is 98% (active).
The figure for `O=C(OCc1ccccc1)C(O)c1ccccc1` (centres undefined) is 16% (inactive); for `CC(=O)CC1(O)C(=O)Nc2ccc(Br)cc21` (centres undefined) it is -2% (inactive); for `S=C(S)NCCN1CCNCC1` it is -14% (inactive).
`CCCCCCCC(=O)N1CCCCC1CC` (centres undefined): the growth inhibition was 14% (inactive).
The figure for `O=C1CCCC1C(=O)OC1CCCC1` (centres undefined) is 13% (inactive).
For the compound `CCN1CCC(O)(/C=C/c2cccc(C)c2)C(C(=O)/C=C/c2cccc(C)c2)C1` (centres undefined), the growth inhibition was 96% (active).
For `O=C(SCCCc1ccccc1)c1cc([N+](=O)[O-])cc([N+](=O)[O-])c1`, the growth inhibition is 87% (active).
Turning to `O=C1C(=O)C2CC3(CC1N2Cc1ccccc1)OCCO3`, the growth inhibition is 95% (active).
The figure for `CNc1cc(SC)nc(N)n1` is -7% (inactive).
Then `Clc1ccc(Cl)c(SCCCN2CCNCC2)c1`, with 65% (inactive); and `CC(C)C(Cl)CC/C(CBr)=C(\Cl)CCl` (centres undefined), with 89% (active); and `O=C(O)CNc1ccc2c(c1)Cc1cc(Br)ccc1-2`, with 88% (active).
